Structures are written as SMILES. Active and inactive are the calls of the source. How the source made its calls: active means hit-call score of the fitted dose curve at least 0.9, where 1 is the maximum; inactive means score below 0.9.

The nature of experiment [1]: ATG_GLI_CIS: Attagene CIS-FACTORIAL HepG2 Assay for human Zinc Finger Protein GLI1 (AID 2282945). The following applies: HepG2, Attagene cis-factorial reporter mRNA, GLI element; actives raise or lower the signal. The method in brief:
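HepG2 cells transiently transfected with cis-promoter multiplexed reporter units report endogenous transcription factor activity. After 24 h chemical exposure, reporter mRNA was quantified by RT-PCR, 6-FAM labelling, HpaI digestion and capillary electrophoresis, with bidirectional fitting against DMSO.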

The nature of experiment [2]: ATG_GRE_CIS: Attagene CIS-FACTORIAL HepG2 Assay for human Glucocorticoid Response Elements (GRE) (AID 2282947). The following applies: HepG2 GRE cis-reporter, Attagene multiplex mRNA; actives raise or lower the signal. The procedure, abridged:
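HepG2, transient cis-reporter transfection, 24 h. Reporter mRNA: RT-PCR then CE, fluorescence. Fit both directions vs DMSO.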

The nature of experiment [3]: ATG_ISRE_CIS: Attagene CIS-FACTORIAL HepG2 Assay for human Interferon Regulatory Factor 1 (IRF1) binding to an Interferon-Stimulated Response Element (ISRE) (AID 2282948). As to conditions: HepG2 ISRE cis-reporter (Attagene), mRNA transcription readout; actives raise or lower the signal. The procedure, abridged: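 Read-out: fluorescent RT-PCR products resolved by capillary electrophoresis, reporting endogenous transcription factor activity via ISRE-driven reporter mRNA in transfected HepG2 cells dosed for 24 h; gain or loss fitted relative to DMSO.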

Experiment [4] is described as follows: ATG_M_32_CIS: Attagene CIS-FACTORIAL HepG2 Assay for M32 Transcription Factor (Internal Marker) (AID 2282949).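 Further: background control marker of the multiplexed CIS panel rather than a real target.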 As to conditions: HepG2 Attagene cis-factorial M32 reporter, mRNA; actives raise or lower the signal. The method in brief: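 Using DMSO as baseline, bidirectional curve fits were applied to reporter mRNA signals. These came from transiently transfected HepG2 cells exposed for 24 h, with RNA analysed by RT-PCR, FAM primer extension, HpaI digestion and CE.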

The target of experiment [5] is Hypoxia-inducible factor 1-alpha (Homo sapiens) (UniProt Q16665). Kind of experiment: ATG_HIF1a_CIS: Attagene CIS-FACTORIAL HepG2 Assay for human Hypoxia Inducible Factor 1 (HIF1A) (AID 2282951). The following applies: HepG2 Attagene cis-factorial HIF1a reporter transcription; actives raise or lower the signal. The method in brief: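 Endogenous-TF cis reporter readout, human HepG2 cells, 24 h incubation; mRNA detected via RT-PCR and capillary electrophoresis fluorescence; DMSO-normalised bidirectional fitting.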

For experiment [6], the target named is Hepatocyte nuclear factor 6 (Homo sapiens) (UniProt Q9UBC0). Description: ATG_HNF6_CIS: Attagene CIS-FACTORIAL HepG2 Assay for human Hepatocyte Nuclear Factor 6 (HNF6) (AID 2282952). The following applies: HepG2 Attagene cis-factorial HNF6 reporter transcription; actives raise or lower the signal. The procedure, abridged:
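Endogenous factor activity read in transiently transfected HepG2 via promoter-regulated reporter transcripts. RNA harvested 24 h post-dosing, reverse-transcribed, PCR-amplified, FAM-labelled, HpaI-digested and resolved by capillary electrophoresis; fitted in both directions against DMSO.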

Experiment [7] has as its target Heat shock factor protein 1 (Homo sapiens) (UniProt Q00613). Description: ATG_HSE_CIS: Attagene CIS-FACTORIAL HepG2 Assay for human Heat Shock Transcription Factor 1 (HSE) (AID 2282953). The following applies: HepG2 HSE cis-reporter, Attagene RNA transcription; actives raise or lower the signal. The method in brief:
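Endogenous transcription factor activity in transiently transfected HepG2, read as reporter mRNA by RT-PCR with fluorescent capillary electrophoresis after 24 h. Gain or loss of signal fitted versus DMSO baseline.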

Experiment [8] in a line: ATG_MRE_CIS: Attagene CIS-FACTORIAL HepG2 Assay for human Metal Responsive Element (MRE) (AID 2282954). The following applies: HepG2 MRE cis-reporter transcription, Attagene multiplex; actives raise or lower the signal. The procedure, abridged:
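Readout: capillary electrophoresis of 6-FAM-labelled, HpaI-digested RT-PCR reporter products. System: HepG2 cells carrying transient multiplexed cis reporters, dosed 24 h. Analysis: bidirectional fit, DMSO baseline.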

Experiment [9] has as its target Paired box protein Pax-6 (Homo sapiens) (UniProt P26367). Kind of experiment: ATG_Pax6_CIS: Attagene CIS-FACTORIAL HepG2 Assay for human Paired Box 6 (PAX6) (AID 2282956). The following applies: HepG2 CIS-FACTORIAL PAX6 reporter transcription, RNA readout; actives raise or lower the signal. The procedure, abridged:
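Readout: reporter transcript fluorescence after RT-PCR and capillary electrophoresis. Cells: HepG2, transiently transfected with cis-regulated MRTUs. Exposure 24 h. Gain or loss of signal fitted bidirectionally relative to DMSO.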

Experiment [10] in a line: ATG_PXRE_CIS: Attagene CIS-FACTORIAL HepG2 Assay for human Pregnane X Receptor Element (PXRE) (AID 2282957). The following applies: HepG2 Attagene CIS-FACTORIAL PXRE reporter, mRNA; actives raise or lower the signal. The procedure, abridged:
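Reporter transcripts under endogenous PXR-responsive cis-regulation quantified from total RNA of transfected HepG2 cells 24 h post-dosing, via RT-PCR with fluorescent primer extension and capillary electrophoresis. Gain or loss of signal fitted against DMSO baseline.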

Experiment [11] can be described thus: ATG_PPRE_CIS: Attagene CIS-FACTORIAL HepG2 Assay for human Peroxisome Proliferator-activated Response Element (PPRE) (AID 2282958). The following applies: HepG2 PPRE cis-element reporter, Attagene transcription factor profiling; actives raise or lower the signal. The procedure, abridged:
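After human HepG2 hepatoma cells were transiently transfected with cis-promoter reporter constructs, they were exposed to test chemicals for 24 hours. Reporter RNA was then reverse-transcribed, PCR-amplified, FAM-labeled, HpaI-digested and quantified by capillary electrophoresis.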

A short description of experiment [12]: ATG_RORE_CIS: Attagene CIS-FACTORIAL HepG2 Assay for human RAR-related Orphan Receptor Element (RORE) (AID 2282959). As to conditions: HepG2 Attagene cis-factorial RORE reporter, mRNA; actives raise or lower the signal. The method in brief: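 Measured here: transcript induction of a cis-regulated reporter in HepG2 cells transiently transfected via FuGene 6. After 24 h, RNA was processed by RT-PCR and fluorescent capillary electrophoresis; DMSO defined baseline activity.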

The nature of experiment [13]: ATG_Sox_CIS: Attagene CIS-FACTORIAL HepG2 Assay for human SRY-box transcription factor (SOX) (AID 2282960). The following applies: HepG2 Attagene cis-factorial SOX reporter, mRNA; actives raise or lower the signal. The method in brief: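 Using transiently transfected HepG2 cells, reporter transcription driven by cis elements was assessed 24 h after dosing. Signal was fluorescence of capillary-separated RT-PCR products, with DMSO defining baseline activity.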

Experiment [14] concerns the target Transcription factor Sp1 (Homo sapiens) (UniProt P08047). Description: ATG_Sp1_CIS: Attagene CIS-FACTORIAL HepG2 Assay for human Specificity Protein 1 (Sp1) (AID 2282961). The following applies: HepG2 Sp1 cis-reporter transcription, actives raise or lower the signal. The method in brief: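 After transient transfection of HepG2 cells with cis-promoter reporter units and 24 h chemical treatment, reporter transcripts were quantified by RT-PCR and capillary electrophoresis fluorescence. Gain- and loss-of-signal fitted against DMSO.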

A short description of experiment [15]: ATG_SREBP_CIS: Attagene CIS-FACTORIAL HepG2 Assay for human Sterol Regulatory Element Binding (SREBP) (AID 2282962). The following applies: HepG2 Attagene cis-factorial SREBP reporter, mRNA; actives raise or lower the signal. The method in brief:
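Readout: fluorescent reporter-transcript peaks resolved by capillary electrophoresis after RT-PCR. Cells were human HepG2 carrying transfected cis-promoter reporter constructs, dosed for 24 h. Gain or loss of signal was fitted against DMSO controls.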

Experiment [16] deals with Signal transducer and activator of transcription 3 (Homo sapiens) (UniProt P40763). Description: ATG_STAT3_CIS: Attagene CIS-FACTORIAL HepG2 Assay for human Signal Transducer and Activator of Transcription 3 (STAT3) (AID 2282963). The following applies: HepG2, Attagene cis-factorial STAT3 reporter transcription; actives raise or lower the signal. The method in brief: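 Uses human liver HepG2 transiently carrying cis-regulated reporter transcription units. Following 24 h dosing, reporter mRNA induction was detected by RT-PCR and capillary electrophoresis, analysed bidirectionally versus DMSO.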

Experiment [17] is described as follows: ATG_TA_CIS: Attagene CIS-FACTORIAL HepG2 Assay for human TA Basal Promoter (AID 2282964). As to conditions: HepG2 Attagene CIS-factorial TA basal promoter reporter; actives raise or lower the signal. The method in brief:
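Background-control readout: TA basal promoter reporter mRNA, fitted in both directions relative to DMSO. Measured by RT-PCR and capillary electrophoresis 24 hours after treating HepG2 human liver cells transiently carrying multiplexed cis-regulated reporter constructs.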

The nature of experiment [18]: ATG_PBREM_CIS: Attagene CIS-FACTORIAL HepG2 Assay for human Phenobarbital-responsive Enhancer Module (PBREM) (AID 2282955). As to conditions: HepG2 PBREM cis-reporter, Attagene multiplexed transcription; actives raise or lower the signal. The procedure, abridged:
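Readout: reporter mRNA, fluorescent RT-PCR fragments separated by capillary electrophoresis. System: HepG2 transiently transfected with cis-regulated reporter units. Exposure: 24 h. Analysis: bidirectional, DMSO baseline.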

A short description of experiment [19]: ATG_M_06_CIS: Attagene CIS-FACTORIAL HepG2 Assay for M06 Transcription Factor (Internal Marker) (AID 2282950). As to conditions: HepG2 Attagene CIS-FACTORIAL M06 internal marker reporter; actives raise or lower the signal. The method in brief: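 Serves as a background control readout. Transfected HepG2 exposed to compounds for 24 h, then reporter transcripts quantified by fluorescent RT-PCR and capillary electrophoresis. Both directions fitted against DMSO baseline.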

Paired box protein Pax-6 (Homo sapiens), sequence (P26367 whole entry, looked up): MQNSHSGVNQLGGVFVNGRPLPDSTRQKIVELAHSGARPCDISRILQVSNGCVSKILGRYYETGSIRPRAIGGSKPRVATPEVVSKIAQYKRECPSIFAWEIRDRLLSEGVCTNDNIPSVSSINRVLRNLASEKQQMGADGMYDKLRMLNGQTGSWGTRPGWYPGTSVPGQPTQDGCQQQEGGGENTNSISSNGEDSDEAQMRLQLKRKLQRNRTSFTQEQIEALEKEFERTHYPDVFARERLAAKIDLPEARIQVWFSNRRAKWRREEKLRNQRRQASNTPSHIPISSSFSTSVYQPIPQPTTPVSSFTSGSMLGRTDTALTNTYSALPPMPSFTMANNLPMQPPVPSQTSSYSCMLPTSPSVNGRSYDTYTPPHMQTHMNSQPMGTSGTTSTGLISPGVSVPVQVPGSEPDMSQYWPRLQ
Hypoxia-inducible factor 1-alpha (Homo sapiens), sequence (Q16665 whole entry, looked up): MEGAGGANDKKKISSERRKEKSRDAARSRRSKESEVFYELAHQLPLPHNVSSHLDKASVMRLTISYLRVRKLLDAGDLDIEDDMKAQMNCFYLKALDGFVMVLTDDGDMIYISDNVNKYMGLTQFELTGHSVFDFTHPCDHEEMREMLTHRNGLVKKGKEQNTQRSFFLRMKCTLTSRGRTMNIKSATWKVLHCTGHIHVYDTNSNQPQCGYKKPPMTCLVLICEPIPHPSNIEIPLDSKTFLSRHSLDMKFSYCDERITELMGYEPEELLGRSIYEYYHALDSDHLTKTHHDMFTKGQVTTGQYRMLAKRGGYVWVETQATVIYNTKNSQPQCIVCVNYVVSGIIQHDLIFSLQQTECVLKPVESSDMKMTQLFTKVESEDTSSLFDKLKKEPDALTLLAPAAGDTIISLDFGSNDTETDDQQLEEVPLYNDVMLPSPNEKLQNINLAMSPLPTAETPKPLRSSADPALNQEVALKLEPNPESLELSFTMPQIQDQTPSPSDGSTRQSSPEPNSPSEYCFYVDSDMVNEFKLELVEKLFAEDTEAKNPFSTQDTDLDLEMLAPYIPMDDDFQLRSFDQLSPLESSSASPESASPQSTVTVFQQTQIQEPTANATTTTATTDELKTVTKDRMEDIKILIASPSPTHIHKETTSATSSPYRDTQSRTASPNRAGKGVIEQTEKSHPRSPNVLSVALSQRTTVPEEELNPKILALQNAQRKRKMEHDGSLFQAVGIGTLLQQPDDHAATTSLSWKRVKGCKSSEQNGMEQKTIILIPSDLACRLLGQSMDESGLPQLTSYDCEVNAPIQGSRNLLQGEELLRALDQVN
Heat shock factor protein 1 (Homo sapiens), sequence (Q00613 whole entry, looked up): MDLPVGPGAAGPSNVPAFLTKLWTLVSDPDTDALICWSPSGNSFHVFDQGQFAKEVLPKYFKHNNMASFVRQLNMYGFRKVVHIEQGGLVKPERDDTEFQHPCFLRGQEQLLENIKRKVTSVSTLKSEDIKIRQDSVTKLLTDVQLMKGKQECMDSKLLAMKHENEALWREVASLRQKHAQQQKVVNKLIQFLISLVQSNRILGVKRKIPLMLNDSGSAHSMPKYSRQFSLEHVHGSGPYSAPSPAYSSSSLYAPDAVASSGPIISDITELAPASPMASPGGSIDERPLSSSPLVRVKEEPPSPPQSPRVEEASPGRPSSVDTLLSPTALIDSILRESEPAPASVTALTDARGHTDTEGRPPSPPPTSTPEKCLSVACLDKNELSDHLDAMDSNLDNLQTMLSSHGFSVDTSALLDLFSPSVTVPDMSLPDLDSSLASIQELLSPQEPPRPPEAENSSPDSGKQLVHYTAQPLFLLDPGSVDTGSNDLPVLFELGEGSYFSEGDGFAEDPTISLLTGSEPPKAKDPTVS
Hepatocyte nuclear factor 6 (Homo sapiens), sequence (Q9UBC0 whole entry, looked up): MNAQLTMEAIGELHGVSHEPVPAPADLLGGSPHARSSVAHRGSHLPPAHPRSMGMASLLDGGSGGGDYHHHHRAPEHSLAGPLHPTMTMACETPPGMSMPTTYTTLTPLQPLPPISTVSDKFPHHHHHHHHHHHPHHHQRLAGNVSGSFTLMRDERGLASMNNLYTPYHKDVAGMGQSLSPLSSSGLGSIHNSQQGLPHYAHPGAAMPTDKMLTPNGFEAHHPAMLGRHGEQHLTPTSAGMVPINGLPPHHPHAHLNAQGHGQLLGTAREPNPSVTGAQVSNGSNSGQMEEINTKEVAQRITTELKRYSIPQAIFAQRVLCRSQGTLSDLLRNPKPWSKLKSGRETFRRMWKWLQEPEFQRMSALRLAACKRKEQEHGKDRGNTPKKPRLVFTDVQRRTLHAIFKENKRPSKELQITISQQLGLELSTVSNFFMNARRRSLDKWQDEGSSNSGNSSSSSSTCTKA
Transcription factor Sp1 (Homo sapiens), sequence (P08047 whole entry, looked up): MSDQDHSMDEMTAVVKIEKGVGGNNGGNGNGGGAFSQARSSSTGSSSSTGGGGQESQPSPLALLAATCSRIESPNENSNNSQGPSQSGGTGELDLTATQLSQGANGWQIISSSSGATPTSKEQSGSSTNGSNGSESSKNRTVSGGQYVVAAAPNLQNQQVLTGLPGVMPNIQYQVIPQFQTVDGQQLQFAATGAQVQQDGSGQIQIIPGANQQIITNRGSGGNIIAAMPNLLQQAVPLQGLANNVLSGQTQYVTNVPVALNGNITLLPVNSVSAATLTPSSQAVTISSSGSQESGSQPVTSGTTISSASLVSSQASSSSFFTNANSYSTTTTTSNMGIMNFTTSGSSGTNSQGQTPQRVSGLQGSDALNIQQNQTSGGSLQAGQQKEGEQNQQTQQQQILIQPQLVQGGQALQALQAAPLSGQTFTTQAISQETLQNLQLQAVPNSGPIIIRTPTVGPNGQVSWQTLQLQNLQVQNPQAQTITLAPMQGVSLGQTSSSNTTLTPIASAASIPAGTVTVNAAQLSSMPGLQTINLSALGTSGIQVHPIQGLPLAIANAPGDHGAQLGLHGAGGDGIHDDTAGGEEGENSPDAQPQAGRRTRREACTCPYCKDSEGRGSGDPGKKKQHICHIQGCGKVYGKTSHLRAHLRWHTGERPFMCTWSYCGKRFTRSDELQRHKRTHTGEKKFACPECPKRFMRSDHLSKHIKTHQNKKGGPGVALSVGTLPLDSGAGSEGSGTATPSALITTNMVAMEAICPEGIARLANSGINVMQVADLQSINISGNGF
Signal transducer and activator of transcription 3 (Homo sapiens), sequence (P40763 whole entry, looked up): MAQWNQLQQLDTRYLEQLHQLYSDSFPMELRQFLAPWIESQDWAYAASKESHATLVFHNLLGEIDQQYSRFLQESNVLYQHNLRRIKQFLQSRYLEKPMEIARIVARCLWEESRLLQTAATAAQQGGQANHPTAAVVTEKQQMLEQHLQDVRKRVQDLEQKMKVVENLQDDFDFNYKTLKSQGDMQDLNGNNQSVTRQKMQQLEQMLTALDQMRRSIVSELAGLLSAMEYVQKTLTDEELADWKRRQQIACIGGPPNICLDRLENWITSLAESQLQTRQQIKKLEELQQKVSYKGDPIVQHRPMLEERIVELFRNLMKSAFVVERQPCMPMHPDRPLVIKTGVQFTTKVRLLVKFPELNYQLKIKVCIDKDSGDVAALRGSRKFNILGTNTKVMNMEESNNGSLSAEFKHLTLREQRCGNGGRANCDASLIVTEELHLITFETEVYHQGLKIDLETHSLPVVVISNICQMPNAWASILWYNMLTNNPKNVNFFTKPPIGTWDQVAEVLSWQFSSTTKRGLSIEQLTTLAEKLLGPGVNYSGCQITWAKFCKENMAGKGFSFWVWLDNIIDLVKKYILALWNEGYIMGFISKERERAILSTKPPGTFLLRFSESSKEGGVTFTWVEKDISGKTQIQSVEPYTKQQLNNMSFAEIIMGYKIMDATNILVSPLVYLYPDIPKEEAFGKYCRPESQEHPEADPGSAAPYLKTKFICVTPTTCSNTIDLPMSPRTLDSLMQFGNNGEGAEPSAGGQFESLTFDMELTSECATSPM

What is called AC50 is the midpoint of the concentration-response curve, whichever way the signal moves. As to `CCOC(=O)/C=C\C(=O)OCC`, the outcome in experiment [1], in experiment [2], in experiment [3], in experiment [4], in [5] and in experiment [6] was inactive. For the same compound, the result in [7], in [8], in experiment [9], in experiment [10], in experiment [12] and in experiment [13] was inactive. The compound was called inactive in experiment [14], in [15] and in experiment [16]. Besides, in experiment [11], the AC50 is 7.64 µM (active).

With `CC(=O)OCc1ccccc1`, the call in [1], in experiment [2], in experiment [3], in [6], in experiment [7] and in [8] was inactive. In addition, the result in [9], in experiment [10], in [11], in [12], in experiment [13] and in experiment [14] was inactive. Further, the outcome in experiment [15], in [16] and in experiment [17] was inactive.

As for `CC(=O)OCCc1ccccc1`, the result in experiment [1], in experiment [2], in experiment [3], in experiment [5], in experiment [6] and in experiment [7] was inactive. Moreover, the compound was classed as inactive in experiment [8], in [18], in [11], in experiment [12], in experiment [13] and in experiment [14]. Moreover, the result in experiment [15], in experiment [16] and in experiment [17] was inactive.

`CC(=O)CC(=O)Nc1ccccc1C`: the outcome in experiment [1], in experiment [2], in experiment [3], in [19], in experiment [5] and in [6] was inactive. Moreover, the result in experiment [7], in experiment [8], in [18], in experiment [9], in experiment [14] and in [15] was inactive. The compound was classed as inactive in experiment [16] and in experiment [17].

With `C=Cc1ccc(OC(C)=O)cc1`, the compound was classed as inactive in experiment [1], in experiment [2], in experiment [3], in experiment [19], in [5] and in experiment [6]. The compound was called inactive in experiment [7], in experiment [8], in [18], in experiment [9], in [10] and in [11]. Moreover, the call in [14], in experiment [15], in experiment [16] and in experiment [17] was inactive.

In the case of `O=C1CCCCCCCCCCCN1`, the call in [1], in experiment [2], in experiment [3], in [4], in [5] and in experiment [6] was inactive. Moreover, the compound was called inactive in [7], in experiment [8], in experiment [18], in [9], in [14] and in experiment [15]. Moreover, the result in [16] and in experiment [17] was inactive.

`c1ccc2cnccc2c1`: the call in [1], in experiment [2], in experiment [3], in [4], in experiment [5] and in experiment [6] was inactive. The call in [7], in experiment [8], in experiment [18], in experiment [9], in experiment [11] and in [12] was inactive. The outcome in experiment [13], in experiment [14], in experiment [15], in experiment [16] and in experiment [17] was inactive. In addition, in experiment [10], the AC50 was 27.6 µM (active).

(Values after PubChem BioAssay (EPA / NIEHS).)
